SMILES strings stand for the structures. Hit rate of the full screen: of about 310,000 compounds, about 14,000 (4.5%) showed an effect of 50% or more. The effect is printed as a negative number. This is one part of a sample in which strong results are shown more often than they occur.
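Further: peak tail current of the secondary pulse compared with the same well before compound.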

human ether-à-go-go-related gene (hERG) potassium channel, sequence (Q12809 whole entry, looked up): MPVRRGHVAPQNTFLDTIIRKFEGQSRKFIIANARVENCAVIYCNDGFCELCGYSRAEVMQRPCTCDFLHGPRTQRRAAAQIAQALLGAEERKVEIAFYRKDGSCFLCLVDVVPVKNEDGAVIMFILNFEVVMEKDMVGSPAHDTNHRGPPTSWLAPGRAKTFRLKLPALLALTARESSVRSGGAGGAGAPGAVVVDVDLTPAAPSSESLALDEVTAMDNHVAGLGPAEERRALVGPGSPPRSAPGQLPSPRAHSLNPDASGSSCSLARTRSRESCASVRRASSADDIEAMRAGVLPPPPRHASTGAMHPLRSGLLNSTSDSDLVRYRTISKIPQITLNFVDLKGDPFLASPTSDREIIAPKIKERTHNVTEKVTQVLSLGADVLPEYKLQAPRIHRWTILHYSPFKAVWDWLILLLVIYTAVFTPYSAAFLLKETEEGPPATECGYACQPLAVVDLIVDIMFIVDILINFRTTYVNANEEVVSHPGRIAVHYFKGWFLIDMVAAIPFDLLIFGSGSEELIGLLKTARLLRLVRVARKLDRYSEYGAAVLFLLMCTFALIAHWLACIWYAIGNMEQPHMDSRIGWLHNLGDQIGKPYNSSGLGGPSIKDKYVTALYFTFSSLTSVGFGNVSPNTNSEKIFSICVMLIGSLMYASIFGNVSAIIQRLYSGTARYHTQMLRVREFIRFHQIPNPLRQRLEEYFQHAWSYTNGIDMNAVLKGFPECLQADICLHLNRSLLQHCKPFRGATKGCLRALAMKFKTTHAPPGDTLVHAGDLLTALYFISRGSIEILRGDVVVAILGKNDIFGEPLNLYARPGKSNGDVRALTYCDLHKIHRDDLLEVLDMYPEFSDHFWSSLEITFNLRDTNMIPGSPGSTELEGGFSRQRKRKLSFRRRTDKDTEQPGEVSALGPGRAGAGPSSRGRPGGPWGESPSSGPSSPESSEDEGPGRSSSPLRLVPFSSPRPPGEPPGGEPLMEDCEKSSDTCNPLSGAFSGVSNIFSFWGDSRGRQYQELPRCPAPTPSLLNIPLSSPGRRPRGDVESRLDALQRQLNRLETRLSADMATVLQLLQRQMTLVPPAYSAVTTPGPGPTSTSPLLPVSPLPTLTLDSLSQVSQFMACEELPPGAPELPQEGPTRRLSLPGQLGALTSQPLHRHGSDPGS

This experiment has as its target human ether-à-go-go-related gene (hERG) potassium channel (human, UniProt Q12809). Put plainly: primary screen, population patch clamp on CHO cells stably expressing hERG; higher = less effect of the substance.
Turning to `O=C(Nc1ccc(S(=O)(=O)Nc2ncccn2)cc1)C1COc2ccccc2O1` (stereo not drawn), the “hERG current change (%, negative = inhibition) at 10uM” value stood at 11.1%. With `Cc1ccc(C)c(Cn2nnc3c(=O)[nH]c(C(=O)Nc4ccc(F)cc4)nc32)c1`, the “hERG current change (%, negative = inhibition) at 10uM” value came out at 28.5%. Next, `NC(=S)NNc1ccc(Cl)c(Cl)c1`: 16.3%; `COCCC1CCCCN1Cc1cn(-c2ccccc2)nc1-c1ccc2c(c1)OCO2` (stereo not drawn): -55.8%; `CCOc1ccc(NCc2cccn2-c2nnc(N3CCC(C(=O)NCCCN4CC(C)CC(C)C4)CC3)s2)cc1` (stereo not drawn): -66.2%. `CC1CCCN(Cc2nc3c(c(=O)n(C)c(=O)n3C)n2CC(=O)c2ccccc2)C1` (stereo not drawn): the “hERG current change (%, negative = inhibition) at 10uM” value is given as -8.71%.

For `O=C(COc1ccc(Cl)cc1Cl)NCc1ccco1`, the “hERG current change (%, negative = inhibition) at 10uM” value is given as 0.837%. With `O=C(Nc1ccc(-c2nnn(CC(=O)N3CCN(C(=O)c4ccco4)CC3)n2)cc1)c1ccccc1F` the figure was -53.2%; with `CC1CN(S(=O)(=O)c2ccc(C(=O)N3CCc4ccccc43)cc2)CC(C)O1` (stereo not drawn), 15.9%. Next, `Cc1cc(=O)oc2cc(OS(C)(=O)=O)ccc12`: 4.31%; `CCOc1cc(/C=C2/C(=O)ON=C2C)ccc1OCc1ccccc1F`: 10.6%. With `COC(=O)c1cnn(-c2ccc(Cl)cc2)c1/C=N/NC(N)=S` the figure was 7.44%. With `Cc1cc(/C=C(/C#N)C(=O)Nc2ccccc2)c(C)n1-c1cccnc1`, the “hERG current change (%, negative = inhibition) at 10uM” value is reported as -28.5%. Next, `CCOC(=O)N1CCN(c2nc3ccccc3nc2C(C#N)C(=O)NCCc2ccccc2)CC1` (stereo not drawn): 7.98%.

As to `Cn1c(=O)c2c(nc(N/N=C/c3cccnc3)n2Cc2ccc(F)cc2)n(C)c1=O`, the “hERG current change (%, negative = inhibition) at 10uM” value is listed as -16.8%. Next, `C[C@@H](C(=O)NC1CCN(Cc2ccccc2)CC1)N1C(=O)N2CCc3c([nH]c4ccccc34)[C@@]2(C)C1=O`: -77.8%.

For `CC(=O)Nc1ccc(NC(=O)c2cc([N+](=O)[O-])cc([N+](=O)[O-])c2)cc1`, the “hERG current change (%, negative = inhibition) at 10uM” value is on record as 22.5%. Consider `CCN(CC)c1ccc(/C=C2/C(=O)ON=C2C)cc1`, for which the “hERG current change (%, negative = inhibition) at 10uM” value was determined as -20.9%. Consider `COc1cc(C)c(NC(=O)COc2cccc3c2OC(C)(C)C3)cc1OC`, for which the “hERG current change (%, negative = inhibition) at 10uM” value is -7.8%. With `Cc1ccc(C(C)NC(=O)C23CC4CC(CC(C4)C2)C3)cc1` (stereo not drawn) the figure was 11.4%. For `Br.CCn1c(=N)n(CC(=O)C23CC4CC(CC(C4)C2)C3)c2ccccc21`, the “hERG current change (%, negative = inhibition) at 10uM” value is -32.3%. `CCOC(=O)C1=CCN(Cc2ccccc2)CC1.Cl`: the “hERG current change (%, negative = inhibition) at 10uM” value is given as 12.8%. Next, `CCCCC(=O)C1CCN(Cc2ccccc2)CC1`: -34.5%; `CCCSc1nc(C)c2cc(C)cc(C)c2n1`: 10.9%. Take `Cc1ccc(/C=C2\SC(N3CCCCC3)=NC2=O)cc1`: the “hERG current change (%, negative = inhibition) at 10uM” value is given as 0.193%.

For `O=C(COC(=O)/C=C/c1ccc(Br)o1)NC1CCCCC1`, the “hERG current change (%, negative = inhibition) at 10uM” value was 11%. Next, `O=C(Nc1ccc2c(c1)OCCO2)c1cc(-c2ccccc2)nc2ccccc12`: 9.23%; `CN(C1CCCCC1)S(=O)(=O)c1cccc(C(=O)Nc2ccccn2)c1`: -53.7%.

For the molecule `C[C@H]1CN=C(Nc2ccccc2)N1CCC1CCCC1`, the “hERG current change (%, negative = inhibition) at 10uM” value stood at -10.6%. Next, `O=C(COC(=O)CN1C(=O)C2CC=CCC2C1=O)Nc1cc(C(F)(F)F)ccc1N1CCOCC1` (stereo not drawn): -26.8%; `C=CCn1c(=N)n(CC(=O)c2ccc(Br)cc2)c2ccccc21`: -43.5%; `OC(CN1CCN(c2cccc(Cl)c2)CC1)c1ccc(F)cc1` (stereo not drawn): -47.2%. For `O=C(Nc1ccc(Cc2ccncc2)cc1)c1cc([N+](=O)[O-])ccc1N1CCOCC1`, the “hERG current change (%, negative = inhibition) at 10uM” value is listed as -39%. On to `Cc1nc(N2CCN(C(=O)c3ccco3)CC2)c(C#N)c2c1CCCC2`, for which the “hERG current change (%, negative = inhibition) at 10uM” value was 3.21%.

Take `CC[n+]1c(/C=C/c2ccc(OC)c(OC)c2)ccc2ccccc21.[I-]`: the “hERG current change (%, negative = inhibition) at 10uM” value is on record as 23.5%. For the molecule `COc1ccc(C(CC(=O)N2CCN(c3ccccc3)CC2)c2c(OC)cc(OC)c3ccc(=O)oc23)cc1` (stereo not drawn), the “hERG current change (%, negative = inhibition) at 10uM” value is 1.88%. `COc1ccc(N2CCN(C(=O)c3oc4ccccc4c3NC(=O)Cc3ccc(OC)c(OC)c3)CC2)cc1`: the “hERG current change (%, negative = inhibition) at 10uM” value turned out to be -28.7%. As for `CN1CCN(C(=O)C2CCCN(S(=O)(=O)c3ccc(Br)cc3)C2)CC1` (stereo not drawn), the “hERG current change (%, negative = inhibition) at 10uM” value was -5.87%.

Regarding `COc1ccc2cc(C3CC(c4ccco4)=NN3S(=O)(=O)c3ccccc3)c(Cl)nc2c1` (stereo not drawn), the “hERG current change (%, negative = inhibition) at 10uM” value is reported as 4.38%. On to `CCc1cc2c(=O)n(CCCOC)c(SCC(=O)Nc3oc(C)c4c(C)n[nH]c(=O)c34)nc2s1`, for which the “hERG current change (%, negative = inhibition) at 10uM” value worked out at -1.43%. As for `CCn1c(SCC(=O)c2ccc(Cl)cc2)nnc1-c1cccs1`, the “hERG current change (%, negative = inhibition) at 10uM” value is reported as -10.8%.

For `CC(=O)Nc1ccc(NC(=O)c2cc(-n3cnnc3)ccc2Cl)cc1`, the “hERG current change (%, negative = inhibition) at 10uM” value was 15.7%. Next, `Cc1cc(-c2ccccc2)nc(N(C)NC(=O)c2ccc(Cl)cc2)c1S(C)(=O)=O`: 0.236%; `CCN1CCN(CCCNC(=O)C(=O)c2c(C)[nH]c3ccccc23)CC1`: 3.67%; `COC(=O)COc1ccc(C(C2C(=O)CC(C)(C)CC2=O)C2C(=O)CC(C)(C)CC2=O)cc1`: 15.8%. Regarding `N#Cc1ccc(OCC(=O)NCC2(N3CCCCC3)CCCCC2)cc1`, the “hERG current change (%, negative = inhibition) at 10uM” value is reported as -78.2%.

For the molecule `CN1CCN(C(c2cccnc2)c2ccc3cccnc3c2O)CC1` (stereo not drawn), the “hERG current change (%, negative = inhibition) at 10uM” value worked out at -4.29%. For `Cc1csc(NC(=O)Cc2ccccc2[N+](=O)[O-])n1`, the “hERG current change (%, negative = inhibition) at 10uM” value was 8.85%. Next, `CCc1nn(CCCC(=O)NCc2ccco2)c(=O)c2cc3occc3n12`: -14%; `CN(CCNC(=O)c1ccc(CS(=O)(=O)c2c(Cl)cccc2Cl)o1)CCc1ccccc1`: -70%. `COc1ccc2[nH]c3c(c2c1)CCN1C(=O)N([C@@H](C)C(=O)NC2CCN(Cc4ccccc4)CC2)C(=O)[C@]31C`: the “hERG current change (%, negative = inhibition) at 10uM” value is -48.8%. For `O=c1oc2ccccc2c(O)c1CN1CCCCC1`, the “hERG current change (%, negative = inhibition) at 10uM” value came to 13.9%. With `O=C(NC1CCCN(Cc2ccc(Cl)cc2)C1)c1c(F)ccc(F)c1F` (stereo not drawn) the figure was -75.3%; with `O=C(CCC(=O)N1CCN(c2ccc(O)cc2)CC1)c1ccc(Br)cc1`, -44.4%; with `O=C(COC(=O)/C=C/c1cccc(F)c1)NC1CCCC1`, 4.41%. Next, `COc1ccc(C(CNC(=O)COc2ccc(F)cc2Br)N2CCCC2)cc1` (stereo not drawn): -64.5%; `CCOC(=O)[C@@H](CCc1ccccc1)N[C@H](C)C(=O)N1[C@H](C(=O)O)C[C@@H]2CCC[C@@H]21`: 15.9%; `O=C(NC1CCCCC1)c1ccc(S(=O)(=O)NCc2cccnc2)cc1`: 5.88%. `CCCCC1=CC2=CC(=O)C(C)(OC(=O)CC)C(=O)C2=CN1Cc1ccco1` (stereo not drawn): the “hERG current change (%, negative = inhibition) at 10uM” value was -32%.

Turning to `CCn1cc(/C=C/C(=O)Nc2ccc(C)cc2Br)cn1`, the “hERG current change (%, negative = inhibition) at 10uM” value came to -30.7%. Next, `Cc1ccc(Cl)cc1N1CCN(CC(=O)Nc2ccc3[nH]c(=O)[nH]c3c2)CC1`: 11.1%. On to `Cc1ccc(S(=O)(=O)N(C)c2ccc(OC(=O)CN3C(=O)NC4(CCCC4)C3=O)cc2)cc1C`, for which the “hERG current change (%, negative = inhibition) at 10uM” value is 9.26%. With `Cc1cc(Nc2cccc(F)c2)n2c(n1)nc1ccccc12` the figure was 3.44%; with `C[C@H]1CN=C(Nc2ccccc2)N1CCC1CCCCC1`, -46.8%; with `COc1ccc(C(CCNCc2ccccc2F)c2ccc(F)cc2)cc1` (stereo not drawn), -75.5%. Next, `O=C(c1ccc2c3c(cccc13)CC2)C1CCCN(Cc2ccncc2)C1` (stereo not drawn): -51.5%; `CN(C)CCN(C(=O)c1ccc(S(=O)(=O)N(C)c2ccccc2)cc1)c1nc2cc3c(cc2s1)OCO3.Cl`: -2.57%; `O=C(NCCN1CCOCC1)c1cnn2c(-c3ccccc3)cc(-c3ccccc3)nc12`: -72.5%. With `CCOc1ccc(CN2CCC(Cc3ccccc3)CC2)cc1` the figure was -78.3%; with `Cl.O=C(COc1ccc(Cl)cc1Cl)NCCCn1ccnc1`, -38.6%. On to `CCOC(=O)N1CCN(C(=O)c2cccn3c(=O)c4cc(Br)ccc4nc23)CC1`, for which the “hERG current change (%, negative = inhibition) at 10uM” value is -68.2%. Next, `CC(C)c1cc(C(=O)N2CCCC(N3CCN(c4ccc(F)cc4)CC3)C2)no1` (stereo not drawn): -72.1%; `Cc1ccc(NC(=O)Cn2c(=O)cnc3ccccc32)cc1S(=O)(=O)N1CCOCC1`: -30.4%; `Cc1cc(C)nc(SCc2nnc(SCC(N)=O)n2Cc2ccco2)n1`: -7.19%.

With `COc1ccc(OCC(=O)N2CCN(S(=O)(=O)c3ccc(Cl)s3)CC2)cc1`, the “hERG current change (%, negative = inhibition) at 10uM” value is -0.573%. For `COc1ccc(OC)c(C2/C(=C(/O)c3ccc(C)cc3)C(=O)C(=O)N2Cc2ccco2)c1` (stereo not drawn), the “hERG current change (%, negative = inhibition) at 10uM” value is -7.22%. Take `CCOC(CNC(=O)c1ccc2c(c1)ncn2-c1ccccc1OC)OCC`: the “hERG current change (%, negative = inhibition) at 10uM” value is given as 2.14%. In the case of `COc1ccc(CCNc2nc(N3CCOCC3)nc(N3CCOCC3)n2)cc1OC`, the “hERG current change (%, negative = inhibition) at 10uM” value is listed as 3.45%.

As for `C=CCNC(=O)/C(=C/c1ccccc1OCC)NC(=O)c1ccccc1`, the “hERG current change (%, negative = inhibition) at 10uM” value is reported as 2.63%. With `COc1ccc(CCNC(=O)c2c(O)c3ccccc3n(C)c2=O)cc1` the figure was -12.1%; with `O=C1NC(=O)/C(=C\c2ccc(OCc3cccc(C(=O)O)c3)c(Cl)c2)N1`, 20.1%; with `Cc1cccc(N2CCN(C(=O)C3CCN(c4nnc(-n5cccc5)s4)CC3)CC2C)c1` (stereo not drawn), -55.8%. Next, `Nn1cnnc1SCC(=O)N1CCc2ccccc2C1`: -12.8%; `COc1ccc(C(=O)N2CCN(c3ccc(C)cc3C)CC2)cc1OC`: -68.5%. With `COc1cccc(NC(=O)NCCc2ccc(Cl)cc2)c1` the figure was 9.47%. Take `COc1ccc(C(CC(=O)N2CCOCC2)c2c(OC)cc(OC)c3c(-c4ccccc4)cc(=O)oc23)cc1` (stereo not drawn): the “hERG current change (%, negative = inhibition) at 10uM” value amounted to 12%.

Turning to `O=C(N[C@@H](Cc1ccccc1)C(=O)OCC(=O)N1CCOCC1)c1cccs1`, the “hERG current change (%, negative = inhibition) at 10uM” value is recorded as -9.98%. Next, `Cc1ccccc1NS(=O)(=O)c1cc(OCC(N)=O)c(C)cc1Cl`: 5.68%; `COc1ccc(/C=C(\NC(=O)c2ccc(C)cc2)C(=O)NCCCN2CCOCC2)cc1OC`: 19.9%. With `Cc1c(Cl)cccc1NC(=O)CCC(=O)NNC(=O)c1ccco1` the figure was 18.3%. Regarding `CCc1cccc(NC(=O)CN(c2ccc(C)cc2)S(=O)(=O)c2c(C)noc2C)c1`, the “hERG current change (%, negative = inhibition) at 10uM” value is listed as 8.14%. On to `Cc1ccc(C2=C/C(=C\c3cccnc3)C(=O)O2)cc1`, for which the “hERG current change (%, negative = inhibition) at 10uM” value was 30.8%. For `CCOc1ccc(NCc2cccn2-c2nnc(N3CCC(C(=O)NCCCN4CCCCC4CC)CC3)s2)cc1` (stereo not drawn), the “hERG current change (%, negative = inhibition) at 10uM” value is recorded as -68%. Turning to `O=C(C1CCN(Cc2nc(-c3ccc(Cl)cc3)no2)CC1)N1CCOCC1`, the “hERG current change (%, negative = inhibition) at 10uM” value is on record as -61.9%. Consider `Nc1nc(SCC(=O)Nc2ccccc2)nc2nc3c(cc12)CCCC3`, for which the “hERG current change (%, negative = inhibition) at 10uM” value was -1.5%. With `CC1(C)OC(=O)N(c2ccccc2)C12C=Cc1cc(Br)ccc1O2` (stereo not drawn) the figure was -14.4%. Next, `CS(=O)(=O)O.O.Oc1ccc2c3c1O[C@H]1c4oc5ccccc5c4C[C@@]4(O)[C@@H](C2)N(CC2CC2)CC[C@]314`: -76.9%; `Cc1cc(C(=O)COc2cccc([N+](=O)[O-])c2)c(C)n1C1CC1`: -35.7%.

Consider `COc1ccc(CNC(=O)CC2C(=O)NCCN2C2Cc3ccccc3C2)cc1` (stereo not drawn), for which the “hERG current change (%, negative = inhibition) at 10uM” value was -28.5%.
